From PubChem BioAssay
TTR transcr act – TTR transcription activators in neuroblastoma reporter cells, primary screen, cell-based, luminescence, SH-SY5Y, TTR promoter Gaussia luciferase; 100% = recombinant luciferase protein wells; 92,000 tested, 1.3% active; AID 1117267, 2014; activation, % at 16.7 µM;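 active means activation above the mean of all tested compounds plus 3 SD, cut at about 9.5% in these data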;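 further: cells exposed to compounds for one day before reading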
TTR inh HuH7 – TTR promoter reporter inhibitors in hepatoma cells, counter-screen for TTR transcription activator project, cell-based, luminescence, HuH7 hepatoma. shares compounds with TTR transcr act. HuH7 TTR promoter-Gaussia luciferase reporter. inhibition, % at 16.7 µM. 1,100 tested, 4% active. AID 1117279, 2014;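 active means average inhibition above the solvent-only control wells' mean plus 3 SD, cut at about 15% in these data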;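 further: inhibitors lower well luminescence so higher value means more inhibition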
TTR act confirm – TTR transcription activators, retest, confirmation, cell-based, luminescence, SH-SY5Y, triplicate; shares compounds with TTR transcr act; SHSY5Y TTR promoter Gaussia luciferase; 100% = purified Lucia enzyme wells, no cells; activation, % at 16.7 µM; 1,100 tested, under 10 active; AID 1117280, 2014;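 active means mean activation above a set limit taken from the earlier primary screen, cut at about 11% in these data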
Numbers stand for hits; n = inactive. The sample as a whole holds a higher share of hits than the screen did.

SMILES	TTR transcr act	others
N/C(=N\OC(=O)c1ccc2c(c1)OCO2)c1cccnc1	n
Cc1ccc([N+](=O)[O-])cc1NC(=O)CNC1CCCCC1	17	TTR inh HuH7=n;TTR act confirm=n
CCOC(=O)[C@]12CCCC=C1N(Cc1ccc(OC)cc1)C(=O)[C@@H]2CC(=O)NCCCOC	n
N/C(=N\OC(=O)c1ccccc1)c1cccnc1	10	TTR inh HuH7=n;TTR act confirm=n
CCNC(=O)C1CCCN(C(=O)c2ccc(C(F)(F)F)cc2)CC1 (stereo not given)	n
COC(=O)Cn1cc(C(=O)OC)c2ccccc21	n
Cc1ccccc1C(=O)NCC(=O)NNC(=O)c1cccc(Cl)c1	19	TTR inh HuH7=n;TTR act confirm=n
COC(=O)[C@]12C[C@H](CC(=O)N3CCOCC3)C(=O)N(Cc3cccc4ccccc34)C1=C[C@H](C1CCCC1)O[C@@H]2C	n
CCOCCCNC(=O)C(NC(=O)c1ccc(NC(C)=O)cc1)c1ccc(OC)cc1 (stereo not given)	n
CCCCCCCCN1C(=O)[C@@H](CC(=O)N2CCC(c3ccccc3)CC2)C[C@@]2(C(=O)OC)C1=C[C@H](COCc1ccccc1)O[C@@H]2C	n
COc1cc(NC(=O)c2ccccc2OCc2ccccc2)cc(OC)c1OC	n
O=C(Nc1ccc2c(c1)OCO2)c1ccc(Br)o1	n
Cc1nc(SCC(=O)NC(C)(C)C)c2c(-c3cccs3)csc2n1	13.6	TTR inh HuH7=n;TTR act confirm=n
Oc1ccc(Cl)cc1CNCC1CCCCC1	n
CCCCn1c(N)c(N(CCOC)C(=O)CCCn2c(=O)oc3ccccc32)c(=O)[nH]c1=O	n
C=CCNC(=S)/C(=C(\[O-])c1ccc(Cl)cc1)[n+]1ccccc1	n
COc1ccc(-c2nc(NC(=O)Cn3c(=O)oc4ccccc43)sc2C)cc1	n
CNC(=O)CN(Cc1ccccc1)S(=O)(=O)c1ccccc1	n
O=C(CCCC1=NS(=O)(=O)c2ccccc2N1)N1CCN(c2ccc([N+](=O)[O-])cc2)CC1	9.7	TTR inh HuH7=n;TTR act confirm=n
Cc1cccc(C)c1NC(=O)C1c2ccccc2OCC(=O)N1Cc1ccc2c(c1)OCO2 (stereo not given)	n
CN(C)C=Nc1c(Br)cc(Br)c2nonc12	n
COC(=O)[C@]12C[C@H](CC(=O)NCc3cccc(C(F)(F)F)c3)C(=O)N(Cc3ccccc3)C1=C[C@H](COCc1ccccc1)O[C@@H]2C	n
Cc1ccc2nc(SCC(=O)Nc3nonc3C)[nH]c2c1	10	TTR inh HuH7=n;TTR act confirm=n
Cc1cc(C)nc(NC(=O)c2ccc(COc3ccccc3Cl)cc2)c1	n
COc1cc(CCC(=O)Nc2ccc(C)c(S(=O)(=O)N3CCCCCC3)c2)cc(OC)c1OC	n
SMILES	TTR transcr act	others
Cc1ccccc1Cn1cc(COC(=O)NCCc2c[nH]c3ccccc23)nn1	n
CC1=N/C(=C\c2ccc([N+](=O)[O-])cc2)C(=O)N1c1ccc(C)c(Cl)c1	n
C/C(=N\NC(=O)c1ccc(N(C)C)cc1)c1cccnc1	n
CCNC(=O)C1CCCN(C(=O)c2cc(F)cc(F)c2)CC1 (stereo not given)	n
CCN1CCN(c2nc3sc4c(c3c3ncnn23)CC(C)CC4)CC1 (stereo not given)	11	TTR inh HuH7=n;TTR act confirm=n
CCCn1c(=O)c2c(nc3n2CC(C)CN3Cc2ccccc2)n(C)c1=O (stereo not given)	n
Cc1ccc(S(=O)(=O)N(C)C[C@H]2Oc3ccc(NC(=O)C4CCCCC4)cc3C(=O)N([C@H](C)CO)C[C@H]2C)cc1	n
Cc1cc(-c2ccccc2)nc(Oc2ccc(C(C)(C)C)cc2)c1S(C)(=O)=O	n
Cc1cc(C)nc(NS(=O)(=O)c2ccc(NC(=O)C3CC(=O)N(c4ccccc4)C3)cc2)n1 (stereo not given)	n
COc1cccc(C(C)(O)c2nc(-c3ccc(OC)nc3)cs2)c1 (stereo not given)	n
Brc1cccc(C2Nc3cccc4cccc(c34)N2)c1	n
CCOC(=O)C(Cc1ccc(O)cc1)NC(=O)CNC(=O)C(CC(C)C)NC(=O)OC(C)(C)C (stereo not given)	30	TTR inh HuH7=n;TTR act confirm=n
C=CCN1C[C@H](COC(=O)c2cccc(C)c2)Oc2cccc(F)c2S1(=O)=O	n
CCOc1ccc(Cn2c(=O)sc3ccccc32)cc1OC	n
CCC1=C([N+](=O)[O-])C(c2ccc3c(c2)OCO3)NC(=O)N1 (stereo not given)	n
O=C(CN1C(=O)NC(c2ccccc2)(c2ccccc2)C1=O)NCC(=O)Nc1ccc(F)cc1	n
COC(=O)C[C@@H]1CC[C@H]2[C@@H](COc3ccc(NC(=O)Nc4ccccc4Cl)cc3C(=O)N2C)O1	n
CCOC(=O)[C@@]12CCC3=C1N(CCC3)C(=O)[C@H](CC(=O)NCC13CC4CC(CC(C4)C1)C3)C2	n
O=C(Nc1nc2ncccn2c1-c1ccccc1)C1CC1	n
C[C@@H]1CN([C@@H](C)CO)C(=O)CCCn2nncc2CO[C@@H]1CN(C)C(=O)c1ccc(N2CCN(C)CC2)cc1	n
CCC(c1nnc(SCC(=O)Nc2ccc(S(N)(=O)=O)cc2)n1Cc1ccccc1)N(C)C (stereo not given)	n
O=c1[nH]n(CCO)c(=O)c2cccnc12	n
COC(=O)C[C@@H]1CC[C@H]2[C@@H](COc3ccc(NC(=O)Nc4ccc(C)cc4)cc3C(=O)N2C)O1	n
C[C@@H]1CN([C@H](C)CO)C(=O)c2cc(NC(=O)Cc3cn(C)c4ccccc34)ccc2O[C@H]1CN(C)C(=O)Nc1ccc2c(c1)OCO2	n
COC(=O)CSc1ccc(C#N)c(SCC(=O)OC)c1	n
SMILES	TTR transcr act	others
CCc1ccccc1NC(=O)C(Cc1ccccc1)c1nn[nH]n1 (stereo not given)	n
O=C(OCc1cn(Cc2ccc(C(F)(F)F)cc2)nn1)N1CCOCC1	n
CCc1ccc(OCCSc2nc3ccccc3n2CC(=O)O)cc1	n
C=CCn1c(=O)c2c(nc3n2CCCN3CCc2ccccc2)n(C)c1=O	n
O=c1[nH]n(-c2ccc(Cl)cc2)c2ncccc12	14	TTR inh HuH7=n;TTR act confirm=n
O=Nc1ccccn1	n
COc1ccc(C(C)=O)cc1COC(=O)c1ccc(OCc2c(C)noc2C)cc1	n
C=CCNC(=S)Nc1sc2c(c1C(=O)OCC)CC(C)(CC)OC2 (stereo not given)	n
Cc1cnc(-c2nc3ccccc3n2C(C(=O)Nc2c(C)cccc2C)C2CC2)cn1 (stereo not given)	n
OCCNCc1ccc(OC2CCCC2)cc1	n
COc1cccc(C2CC(=O)Nc3cc(OC)c(OC)cc32)c1 (stereo not given)	n
O=C(NNC(=O)c1cc(-c2ccc(Br)cc2)nc2ccccc12)c1csc(N2CCOCC2)n1	n
O=C(N[C@@H]1CC[C@H]2SC[C@H](C(=O)O)N2C1=O)OCC1c2ccccc2-c2ccccc21	n
COc1ccc(N(CC(=O)Nc2c(C)n(C)n(-c3ccccc3)c2=O)S(=O)(=O)c2ccccc2)cc1OC	11.6	TTR inh HuH7=n;TTR act confirm=n
O=C(NC1CCCC1)C(c1ccccn1)N(C(=O)c1csnn1)c1ccc(F)cc1 (stereo not given)	n
O=C(C[C@H]1C[C@@H]2c3cc(NC(=O)c4ccc5c(c4)OCO5)ccc3O[C@@H]2[C@H](CO)O1)NCc1cc(F)ccc1F	17	TTR inh HuH7=n;TTR act confirm=n
